Results from publication PMC12751014, “Non-Catalytic Inhibitors of the p38/MK2 Interface: Repurposing Approved Drugs to Target Neuroinflammation in Alzheimer’s Disease” (Journal of Medicinal Chemistry, 2025).
Hit rate of the full screen: of about 1,900 compounds, about 50 (3%) showed an effect of 50% or more. The sample as a whole holds a higher share of strong results than the screen did.

Target: p38/MK2 protein–protein interaction (VF-p38α / GST-MK2) (Homo sapiens, UniProt Q16539)
Experiment: primary screen, percent of control activity; higher = less effect of the substance
Parameters: species or system HEK293T cell lysate transfected with VF-p38α and GST-MK2; unclear (methods say 'quintuplet replicates')
Procedure, shortened: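 Lysate of HEK293T cells transfected with Flag-tagged p38α and GST-MK2, complex detected by TR-FRET with anti-Flag-Tb and anti-GST-d2 antibodies. Five replicates per compound. Signal normalised to percent of DMSO control.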

Chain of p38/MK2 protein–protein interaction (VF-p38α / GST-MK2) (Q16539 2-360 limits assumed): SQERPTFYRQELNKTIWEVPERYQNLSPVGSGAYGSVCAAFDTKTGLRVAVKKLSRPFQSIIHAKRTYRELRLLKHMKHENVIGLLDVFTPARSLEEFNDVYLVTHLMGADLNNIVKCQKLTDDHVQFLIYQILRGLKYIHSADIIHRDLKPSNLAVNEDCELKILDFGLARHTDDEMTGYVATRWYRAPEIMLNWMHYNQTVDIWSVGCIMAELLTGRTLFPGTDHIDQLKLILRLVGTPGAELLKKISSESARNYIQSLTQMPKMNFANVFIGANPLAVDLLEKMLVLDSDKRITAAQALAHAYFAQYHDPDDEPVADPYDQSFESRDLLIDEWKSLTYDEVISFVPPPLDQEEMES

Row | Compound | Pct of control
1 | CNCc1ccc(C)c(NC(=O)c2ccc(Nc3nc(-c4ccccc4)c4ccccc4n3)cc2)c1 | 120%
2 | CC(=O)CCCCn1c(=O)c2c(ncn2C)n(C)c1=O | 88.5%
3 | Cc1ccc(Cl)c(Nc2ccccc2C(=O)[O-])c1Cl.[Na+] | 95.1%
4 | CCOc1nc2cccc(C(=O)OC(C)OC(=O)OC3CCCCC3)c2n1Cc1ccc(-c2ccccc2-c2nn[nH]n2)cc1 (stereo not shown) | 32.4%
5 | CC12CCC3c4ccc(O)cc4CCC3C1CCC2=O (stereo not shown) | 88.5%
6 | CCOc1cc(N)c(Cl)cc1C(=O)NCC1CN(Cc2ccc(F)cc2)CCO1.O=C(O)CC(O)(CC(=O)O)C(=O)O (stereo not shown) | 96.8%
7 | CNCC(O)c1ccc(O)c(O)c1.O=C(O)C(O)C(O)C(=O)O (stereo not shown) | 92.6%
8 | CN1CCc2cc3c(cc2C1C1OC(=O)c2c1ccc1c2OCO1)OCO3 (single isomer, unassigned; (+)) | 93.7%
9 | NC(N)=NS(=O)(=O)c1ccc(N)cc1 | 105%
10 | O=c1c(O)c(-c2ccc(O)c(O)c2)oc2cc(O)cc(O)c12 | 68%
11 | O=C(C=Cc1ccc2ccccc2n1)c1ccncc1 | 39.1%
12 | O=C(Nc1ccncc1)c1cc([N+](=O)[O-])ccc1Cl | 103%
13 | O=C1c2cccc(O)c2C(=O)c2c(O)cc(CO)cc21 | 33.9%
14 | Cc1cccc(C#Cc2ccccc2)n1 | 29.7%
15 | O=c1c(O)c(-c2cc(O)c(O)c(O)c2)oc2cc(O)cc(O)c12 | 43.2%
16 | CCOC(=O)c1ccc(N2NC(=O)C(=Cc3ccc([N+](=O)[O-])o3)C2=O)cc1 | 34.2%
17 | Cc1ccc(CNc2ncnc3ccc(-c4ccc(CO)o4)cc23)o1 | 69.2%
18 | CNS(=O)(=O)Cc1ccc2[nH]cc(CCN(C)C)c2c1.O=C(O)CCC(=O)O | 102%
19 | CC(=O)O.CC(=O)O.CCC(C)CC(C)CCCCCCCCC(=O)NC1CC(O)C(NCCN)NC(=O)C2C(O)CCN2C(=O)C(C(O)CCN)NC(=O)C(C(O)C(O)c2ccc(O)cc2)NC(=O)C2CC(O)CN2C(=O)C(C(C)O)NC1=O (stereo not shown) | 114%
20 | O.O=c1c(O)c(-c2ccc(O)cc2O)oc2cc(O)cc(O)c12 | 27%
21 | CC(=O)NS(=O)(=O)c1ccc(NC(=O)c2ccccc2C(=O)O)cc1 | 96.2%

Row | Compound | Pct of control
22 | CC(=O)Nc1nc2c(Oc3cc(-c4ccc(C(F)(F)F)cc4)ncn3)cccc2s1 | 108%
23 | Cc1cc([N+](=O)[O-])ccc1NS(=O)(=O)c1cc(Cl)ccc1Cl | 87.8%
24 | Cc1cccc(C)c1NC(=O)C1CCCCN1C.Cl (stereo not shown) | 95.5%
25 | CC(C)Cc1ccc(C(C)C(=O)O)cc1 (stereo not shown) | 93%
26 | CC(=Cc1ccc(C(=O)O)cc1)c1ccc2c(c1)C(C)(C)CCC2(C)C | 78.8%
27 | COc1cc2c(cc1-c1c(C)noc1C)ncc1[nH]c(=O)n(C(C)c3ccccn3)c12 (stereo not shown) | 53.6%
28 | O=C(OC1Cc2c(O)cc(O)cc2OC1c1cc(O)c(O)c(O)c1)c1cc(O)c(O)c(O)c1 (single isomer, unassigned; (-)) | 32.5%
29 | O=c1c(-c2ccc(O)cc2)coc2cc(O)cc(O)c12 | 102%
30 | COc1cc2nc(N3CCN(C(=O)C4COc5ccccc5O4)CC3)nc(N)c2cc1OC.CS(=O)(=O)O (stereo not shown) | 41.5%
31 | CN(C)CCC(c1ccc(Cl)cc1)c1ccccn1.O=C(O)C=CC(=O)O (stereo not shown) | 93.2%
32 | CS(=O)(=O)c1cccc(CNc2nc(Nc3ccc4c(c3)CCC(=O)N4)ncc2C(F)(F)F)c1 | 34%
33 | CO/N=C(\C(=O)N[C@@H]1C(=O)N2C(C(=O)O)=C(CSC(=O)c3ccco3)CS[C@H]12)c1csc(N)n1.Cl | 115%
34 | CC(NC(=O)C(O)c1cc(F)cc(F)c1)C(=O)NC1C(=O)N(C)c2ccccc2-c2ccccc21 (stereo not shown) | 105%
35 | CCc1ccc(CCOc2ccc(CC3SC(=O)NC3=O)cc2)nc1 (stereo not shown) | 97.3%
36 | CCOC(=O)c1ccc(N)cc1 | 97.4%
37 | O=C(c1cncc(Br)c1)N1CCC(N2CCCC2)CC1 | 85.2%
38 | Cc1ccc(Sc2cncc3sc(C(N)=O)cc23)cc1 | 96.8%
39 | O=C(O)C=CC(=O)O.c1ccc2nc(N3CCNCC3)ccc2c1 | 98.6%
40 | CCCCCCOC(=O)N=C(N)c1ccc(NCc2nc3cc(C(=O)N(CCC(=O)OCC)c4ccccn4)ccc3n2C)cc1 | 94.2%
41 | Cc1ccc(-n2sc(=O)n(Cc3ccc(F)cc3)c2=O)cc1 | 114%
42 | Cc1cc(O)c2c(c1)C(=O)c1cccc(O)c1C2=O | 94%

Row | Compound | Pct of control
43 | O=C(c1ccccc1)c1ccc2n1CCC2C(=O)O (stereo not shown) | 97.5%
44 | CN(C)c1ccc(C(=O)NCCCCCCC(=O)NO)cc1 | 96.2%
45 | O=C1c2c(O)ccc(O)c2C(=O)c2c(NCCNCCO)ccc(NCCNCCO)c21 | 45.7%
46 | O=C(COc1cccc2c(=O)[nH]ccc12)c1ccccc1 | 89.7%
47 | Cc1coc2c1C(=O)C(=O)c1c-2ccc2c1CCCC2(C)C | 79.4%
48 | N#Cc1c(O)c2c(-c3ccc(-c4ccccc4O)cc3)csc2[nH]c1=O | 94.7%
49 | CN1CCN(C2CCN(C(=O)Nc3cc(Oc4ccc(NC(=O)C5(C(=O)Nc6ccc(F)cc6)CC5)c(F)c4)ccn3)CC2)CC1 | 46.1%
50 | Cc1cc(C(=O)CN2CCCC2)c(C)n1-c1ccc(F)cc1 | 88.5%
51 | CN1CCN(c2nc(C3=C(c4c[nH]c5ccccc45)C(=O)NC3=O)c3ccccc3n2)CC1 | 109%
52 | CC(C)N(CCC(=O)c1ccc2ccccc2c1)Cc1ccccc1.Cl | 26.2%
53 | Cl.O=C(O)Cc1cccc(OCCCN(Cc2cccc(C(F)(F)F)c2Cl)CC(c2ccccc2)c2ccccc2)c1 | 39.4%
54 | COc1cc2nc(N3CCN(C(=O)C4CCCO4)CC3)nc(N)c2cc1OC.Cl.O.O (stereo not shown) | 23.3%
55 | COc1c(C)cnc(Cn2cnc3c(Cl)nc(N)nc32)c1C | 111%
56 | COc1cc(C(C)=O)ccc1O | 90.4%
57 | CCOC(=O)n1ccn(C)c1=S | 98.2%
58 | CC(=CC(=O)Nc1ccccc1C(=O)O)c1ccc2ccccc2c1 | 105%
59 | CC(COc1ccccc1)N(CCCl)Cc1ccccc1.Cl (stereo not shown) | 85.4%
60 | CCOc1nc2cccc(C(=O)O)c2n1Cc1ccc(-c2ccccc2-c2nn[nH]n2)cc1 | 95%
61 | CCOc1ccccc1-n1c(C(C)N2CCN(C(=O)COc3ccc(Cl)cc3)CC2)nc2ccccc2c1=O (stereo not shown) | 100%
62 | COC(=O)C1=C(C)NC(C)=C(C(=O)OCCN2CCN(C(c3ccccc3)c3ccccc3)CC2)C1c1cccc([N+](=O)[O-])c1 (stereo not shown) | 121%
63 | O=c1cc[nH]c(=S)[nH]1 | 98.2%

Row | Compound | Pct of control
64 | COc1ccc(C2CC(=O)c3c(O)cc(O)cc3O2)cc1O (stereo not shown) | 90.9%
65 | Cc1onc(-c2ccccc2)c1-c1ccc(S(N)(=O)=O)cc1 | 91.8%
66 | Cc1c(Cl)cccc1Nc1ccccc1C(=O)O | 99.2%
67 | O=c1cc(-c2cccc3c2Sc2ccccc2S3)oc(N2CCOCC2)c1 | 88.7%
68 | Cl.Cn1c(CCCC(=O)O)nc2cc(N(CCCl)CCCl)ccc21 | 99.1%
69 | O=C(c1ccc(F)cc1)C1CCN(CCn2c(=O)[nH]c3ccccc3c2=O)CC1 | 84.3%
70 | CC1OC(Oc2c(-c3cc(O)c(O)c(O)c3)oc3cc(O)cc(O)c3c2=O)C(O)C(O)C1O (stereo not shown) | 74%
71 | O=P1(NCCCl)OCCCN1CCCl (stereo not shown) | 91.1%
72 | Cc1cc2c(cc1S(N)(=O)=O)S(=O)(=O)CCC2 | 94.1%
73 | CC(C)c1ccccc1Cc1cc(C(=O)Nc2ccc(S(=O)(=O)c3ccccc3C(C)(C)C)cc2)c(O)c(O)c1O | 33.3%
74 | CN(C)C1C(=O)C(C(N)=O)=C(O)C2(O)C(=O)C3=C(O)c4c(O)cccc4C(C)(O)C3C(O)C12.O.O (stereo not shown) | 48.8%
75 | CC(C)Oc1ccc(-c2cnc3c(-c4ccnc5ccccc45)cnn3c2)cc1 | 89.1%
76 | CS(=O)(=O)Nc1ccc([N+](=O)[O-])cc1Oc1ccccc1 | 95.3%
77 | O=C1NC(=O)C(=Cc2ccc3nccc(-c4ccncc4)c3c2)S1 | 126%
78 | CC1(C)CCC2=C(O1)c1ccccc1C(=O)C2=O | 102%
79 | COc1ccc(CCC(=O)c2c(O)cc(OC3OC(CO)C(O)C(O)C3OC3OC(C)C(O)C(O)C3O)cc2O)cc1O (stereo not shown) | 94.3%
80 | CC1(C)CCC(C)(C)c2cc(NC(=O)c3ccc(C(=O)O)cc3)ccc21 | 92.2%
81 | CN(C)c1ccc(-c2nc3ncc(Cl)c(N4CCN(CC(=O)Nc5nccs5)CC4)c3[nH]2)cc1 | 97.9%
82 | COC1CCN(C(=O)c2cc(Cc3n[nH]c(=O)c4ccccc34)ccc2F)CC1 | 95.8%
